An excerpt weighted towards active compounds, which were near 5.7% of everything screened.
PI5P4K alpha inh = qHTS for Inhibitors of phosphatidylinositol 5-phosphate 4-kinase (PI5P4K). PI5P4Kalpha enzyme, ADP-Glo luminescence, 60 min; stronger effect = lower value. Phosphatidylinositol 5-phosphate 4-kinase type-2 alpha (Homo sapiens), P48426. max response, %. 1.2% of 330,000 active; active = max response of -50% or lower; inconclusive = between -30% and -50%; inactive = -30% or higher; also: value at the top dose of about 77 µM
Target sequence (P48426 whole entry, looked up): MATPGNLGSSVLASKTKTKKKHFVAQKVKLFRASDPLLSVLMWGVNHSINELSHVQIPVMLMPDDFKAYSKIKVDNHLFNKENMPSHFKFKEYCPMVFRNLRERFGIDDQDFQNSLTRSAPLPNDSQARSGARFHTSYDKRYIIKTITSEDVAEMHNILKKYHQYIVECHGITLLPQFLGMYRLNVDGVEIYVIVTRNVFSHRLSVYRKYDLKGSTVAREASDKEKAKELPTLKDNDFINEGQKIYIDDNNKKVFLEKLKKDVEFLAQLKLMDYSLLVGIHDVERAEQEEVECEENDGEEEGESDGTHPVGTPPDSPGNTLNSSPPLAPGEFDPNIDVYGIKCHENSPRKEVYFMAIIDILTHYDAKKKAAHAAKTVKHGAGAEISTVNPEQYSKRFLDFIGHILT
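ADP-Glo luminescence end-point after a 60 min room-temperature kinase reaction. PI5P4Kalpha and substrate in HEPES pH 7.4 buffer with EGTA, 0.1% CHAPS and 5% DMSO; ATP at 5 microM final.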
JMJD2E inh = qHTS Assay for Inhibitors of Human Jumonji Domain Containing 2E (JMJD2E); Potency, µM (highest dose often 57.1 µM), most hits filed as inhibitors; JMJD2E catalytic domain, FDH-coupled NADH fluorescence (FDH is formaldehyde dehydrogenase); 1.6% of 230,000 active; active = well fitted inhibition curve with a large enough effect, not every such curve was filed as active; inconclusive = small, poorly fitted or top-dose-only effect, or another doubt; inactive = no such curve, though single readings can be large or run the other way; also: nearly all actives have a fitted effect of over 50% in size
L3MBTL1 inh = qHTS Assay for the Inhibitors of L3MBTL1; Lethal(3)malignant brain tumor-like protein 1 (Homo sapiens), Q9Y468; AlphaScreen L3MBTL1–H3K9me1 peptide binding; Potency, µM (top dose mostly 57.1 µM), actives largely listed as inhibitors; 0.66% of 230,000 active; also: nearly all actives have a fitted effect of over 60% in size
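L3MBTL1 (50 nM) pre-complexed 30 min with biotinylated H3(1-15)K9me1 peptide (75 nM), then compounds added for 30 min at room temperature; AlphaScreen streptavidin donor/nickel chelate acceptor beads (10 ug/mL final) read after 30 min dark incubation.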
HP1b chromo inh = HTS for Inhibitors of HP1-beta Chromodomain Interactions with Methylated Histone Tails; AlphaScreen HP1-beta / biotin-H3K9me3 peptide binding; Potency, µM (series often up to 114 µM), actives largely listed as inhibitors; Chromobox protein homolog 1 (Homo sapiens), P83916; 0.56% of 390,000 active; also: nearly all actives have a fitted effect of over 70% in size
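Compound inhibition of the preformed complex between 50 nM HP1-beta and 50 nM biotinylated H3K9me3 peptide was read by AlphaScreen. Buffer was PBS pH 7.4 with 0.01% Tween-20. Incubations ran 30 min at room temperature, with 10 ug/mL donor/acceptor beads.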
BAZ2B inh = qHTS Assay for Inhibitors of BAZ2B; Potency, µM (titrated, usually from 114 µM), usual class: inhibitors; AID 504333, 2011; 4.4% of 360,000 active; AlphaScreen BAZ2B-H3K14Ac peptide displacement; Bromodomain adjacent to zinc finger domain protein 2B (Homo sapiens), Q9UIF8; also: nearly all actives have a fitted effect of over 60% in size
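Protein-peptide AlphaScreen: BAZ2B 50 nM, b-H3K14Ac 50 nM, 1x PBS pH 7.4 + 0.01% Tween-20. Preincubation 30 min RT; cpd 30 min RT (top 110 uM); beads 20 min RT, light-protected.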
JMJD2A Tudor = qHTS Assay for Inhibitors of JMJD2A-Tudor Domain; 4.4% of 390,000 active; AID 504339, 2011; AlphaScreen JMJD2A-Tudor / H3K4me3 peptide binding; Potency, µM (highest dose often 114 µM), hits mostly inhibitors; Lysine-specific demethylase 4A (Homo sapiens), O75164; also: nearly all actives have a fitted effect of over 50% in size
A number is an active result; . = inactive; ? = inconclusive; / = not tested or not shown; ! = not active in a repeat. Unless noted, calls follow the shape of the dose curve; as a rule, active = well fitted inhibition curve with a large enough effect; inconclusive = small, poorly fitted or top-dose-only effect; inactive = no such curve, though single readings can be large or run the other way.

SMILES	PI5P4K alpha inh	JMJD2E inh	L3MBTL1 inh	HP1b chromo inh	BAZ2B inh	JMJD2A Tudor
O=C(CN(C1CCCCC1)S(=O)(=O)c1ccc(F)cc1)NCC1CCCO1 (configuration not stated)	.	/	/	?	/	25.1µM
CCN(CC)/C(Sc1ccccc1)=C(/C(Cl)=C(Cl)Cl)[N+](=O)[O-]	.	.	/	.	.	.
Cc1noc(C)c1S(=O)(=O)Nc1ccc2c(c1)C(=O)N([C@@H](C)CO)C[C@H](C)[C@@H](CN(C)Cc1ccc(C(F)(F)F)cc1)OCCCC[C@H](C)O2	.	/	/	/	/	/
CC1CN(CCOCCSc2ccccc2)CC(C)O1 (configuration not stated)	.	.	.	.	.	.
COc1cc(OC)c2c(=O)cc(-c3ccccc3)oc2c1	.	?	.	.	.	.
Cc1ccc2c(c1)-c1ccccc1S(=O)(=O)N2	.	?	/	.	.	.
COc1cccc(CNC(=O)Nc2ccc3c(c2)N(C)C(=O)c2ccccc2S3)c1	/	/	/	.	.	.
CC(C)CC(=O)N1CCN(c2ccc([N+](=O)[O-])c(NCc3ccccc3)c2)CC1	.	/	/	?	/	50.1µM
Cc1ccc(-n2c(Cc3cccn3C)nnc2SCC(=O)N2CCc3ccccc32)cc1	/	.	.	?	50.1µM	?
CCOC(=O)C(=N/O)/C(C)=N/NC(=O)C(=O)Nc1cc(Cl)ccc1Cl	.	.	25µM	.	18µM	?
CCOc1ccc(NC(=O)CSc2nc3ccsc3c(=O)n2C(C)CC)cc1 (configuration not stated)	/	/	/	.	.	.
COc1ccc(NC(=O)CN2C(=O)C(C)(C)c3cc(S(=O)(=O)N4CCCCC4)ccc32)cc1Cl	/	/	/	.	.	.
NC(=O)C1CCN(C2=C(NS(=O)(=O)c3ccccc3)C(=O)c3ccccc3C2=O)CC1	.	.	?	?	39.8µM	?
Cc1cc(C)c(NC(=O)Cn2nnc(C(=O)NCc3ccc4c(c3)OCO4)c2N)c(C)c1	.	/	/	.	.	56µM
COc1ccc(CCNCc2c(C(=O)O)c(C)n(Cc3ccccc3C)c2C)c(OC)c1	/	/	/	.	.	.
Oc1ccc(-c2csc(Nc3cccc4ccccc34)n2)cc1O	-55	/	25µM	?	35µM	40µM
Cc1ccccc1C(=O)Nc1nnc(SCc2cc(=O)c3c(C)ccc(C)c3[nH]2)s1	/	/	/	.	56µM	.
CCCC(=O)NC(c1ccccc1)c1ccc2cccnc2c1O (configuration not stated)	.	/	?	.	25µM	45µM
COc1ccc(Cn2c3nc4ccccc4nc3c3c(=O)n(Cc4ccco4)c(C)nc32)cc1	/	?	/	/	50.1µM	/
Cc1ccccc1CN1CCc2nc(Nc3ccc4c(c3)OCCO4)ncc2C1	/	/	/	.	22µM	35µM
Cc1c(-c2nsc(NC(=O)c3cccs3)n2)nnn1-c1ccc(F)cc1	/	/	/	.	.	.
CCCN1C(=O)/C(=c2\sc3nc(=O)c(Cc4ccc(C)cc4)nn3c2=O)c2ccccc21	.	.	.	?	?	?
O=C(N/N=C/c1cc(Cl)cc([N+](=O)[O-])c1O)c1ccccc1NS(=O)(=O)c1cccs1	.	6.31µM	.	?	.	56.2µM
Cc1ccccc1NC(=O)Cc1nc(COC(=O)c2ccc(Cl)nc2)cs1	.	/	.	.	.	.
CCc1ccc(-c2cn3c(n2)sc2cc(C(=O)NC4CCCCC4)ccc23)cc1	/	/	/	.	?	.
CC1CN(CCOCCOc2ccccc2-c2ccccc2)CC(C)O1 (configuration not stated)	.	/	.	?	22µM	10µM
Cc1cccc(OCCNc2cc(N3CCOCC3)ccc2[N+](=O)[O-])c1	/	.	.	.	?	?
CC(=O)c1ccc(NC(=O)Cn2c(=O)n(Cc3ccco3)c(=O)c3sc4ccccc4c32)cc1	/	/	/	.	.	.
O=S1(=O)Nc2c(cc(Cl)c3ccc(Cl)nc23)-c2ccccc21	/	/	/	?	/	40µM
COc1ccccc1N1CCN(CCCNC(=O)c2nnc(Cc3c(F)cccc3Cl)o2)CC1	/	/	/	.	.	.

High-throughput results deposited in PubChem BioAssay by National Center for Advancing Translational Sciences (NCATS).
